Data taken from PubChem BioAssay (NCATS).
Several values for one entry are separate records, joined by “and”; a condition that tells them apart may be missing. Identical values can stand only once. Inconclusive results are not listed. Where a call stands in place of a potency, no number is given. Activity calls are given as the source filed them. Unless noted, calls follow the shape of the full dose curve.

Columns and labels:
[1] = Cell Viability - HepG2 (AID 433); conditions: qHTS;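 also: potency is read from the fitted curve at half-maximal effect; cells exposed to compound for 40 hours; potency for ATP loss meaning cytotoxicity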
Summary of the method: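 HepG2 cells, 1500 per well, treated 40 hr at 37 °C in complete medium; viability from intracellular ATP by CellTiter-Glo luminescence. Normalized to DMSO and 100 uM tamoxifen; AC50 from Hill fit of qHTS concentration-response.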

[2] = target: Mitogen-activated protein kinase 10 (Mus musculus) (UniProt Q61831); assay: JNK3 AlphaScreen Assay (AID 530; active = well fitted curve in either direction with a large enough effect, not every such curve was filed as active;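 also: kinase came from lysate of stimulated human HepG2 cells; signal reports phosphorylation of biotinylated GST-cJun 1-79 at Ser73 with 10 µM ATP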); conditions: JNK3 lysate, c-Jun phosphorylation; series mostly up to 57.1 µM
Summary of the method: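 qHTS titrations with 15 min compound pre-incubation before adding ATP (10 uM final). Read-out: AlphaScreen of Ser73-phosphorylated biotin-GST-cJun using HepG2 lysate JNK3 activated by IL-1β and TNFα.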

[3] = Cell Viability - NIH 3T3 (AID 541; active = well fitted curve in the direction sought with a large enough effect; an effect the other way counts as inactive or inconclusive;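 also: cells exposed to compound for 40 hours; nearly all actives have a fitted effect of over 25% in size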); conditions: NIH 3T3 cell viability, qHTS; activity change, negative = cytotoxicity: at 92.2 µM (top of the series)
Summary of the method: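 Cells seeded at 1000/well, rested 5 hr at 37 °C, then dosed and incubated 40 hr at 37 °C. CellTiter-Glo added, 20 min room temperature, luminescence read. AC50 by Hill fit.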

[4] = MultiTox-Fluor Cytotoxicity Assay - LYMP1-002 - Dead Cells (AID 960; active = well fitted curve in the direction sought with a large enough effect; an effect the other way counts as inactive or inconclusive; also: nearly all actives have a fitted effect of over 60% in size); conditions: LYMP1-002 lymphoblastoid cells, dead-cell protease fluorescence; series mostly up to 46.1 µM
Summary of the method: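 Cells were plated, rested 5 hr, then treated with compound dilution series for 16 hr at 37 C. After adding substrate reagent and 60 min at room temperature, dead-cell protease fluorescence gave concentration-response curves fitted by the Hill equation.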

[5] = target: Estrogen receptor (Homo sapiens) (UniProt P03372); assay: qHTS assay for small molecule agonists of estrogen receptor alpha signaling (AID 588514); conditions: ER-alpha-UAS-bla HEK293, beta-lactamase ratio, 18 h; series mostly up to 76.8 µM; also: nearly all actives have a fitted effect of over 70% in size; also: potency is read from the fitted curve at half-maximal effect
Summary of the method: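 Efficacy is expressed against 20 nM 17-beta-estradiol (100%) and DMSO basal (0%); EC50 from Hill equation. Assay: beta-lactamase reporter in ER-alpha-UAS-bla HEK 293 cells, 18 h compound incubation, CCF4 detection.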

[6] = qHTS assay for small molecule antagonists of peroxisome proliferator-activated receptor delta signaling (AID 588535; active = well fitted inhibition curve with a large enough effect in the signal ratio, with a control signal flat, not every such curve was filed as active; the % refers to the signal ratio;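 as to max response: cells co-treated with a PPAR-delta agonist as stimulator during compound exposure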); conditions: HEK293T PPARd-UAS-bla, beta-lactamase FRET ratio, 18 h; 460 nm channel
Summary of the method: (§1)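 Titrations were run on PPAR-delta-UAS-bla HEK293T cells in charcoal/dextran-stripped serum, incubated 18 h at 37 C. CCF4 fluorescence (460/530 nm) after 2 h RT; Hill equation yields IC50 and maximal response.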

[7] = target: Peroxisome proliferator-activated receptor delta (Homo sapiens) (UniProt Q03181); assay: as above; conditions: HEK293T PPARd-UAS-bla, beta-lactamase FRET ratio, 18 h; series mostly up to 76.7 µM
Summary of the method: as §1

[8] = target: Peroxisome proliferator-activated receptor gamma (Homo sapiens) (UniProt P37231); assay: qHTS assay for small molecule agonists of peroxisome proliferator-activated receptor gamma signaling (AID 588536; active = well fitted curve in the direction sought with a large enough effect in the signal ratio, with a control signal flat, not every such curve was filed as active; the % refers to the signal ratio); conditions: HEK293 PPARg-UAS-bla, beta-lactamase ratio, 16 h, percent of rosiglitazone response, DMSO as zero; series mostly up to 76.7 µM
Summary of the method: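 Compound treatment: 16 h, 37 C, HEK293 GeneBLAzer cells. Detection: CCF4, 2 h RT. Values: Hill-fit EC50, efficacy as % of 2 uM rosiglitazone.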

[9] = target: Vitamin D3 receptor (Homo sapiens) (UniProt P11473); assay: qHTS assay for small molecule antagonists of vitamin D receptor signaling (AID 588541); conditions: HEK293T VDR-UAS-bla, beta-lactamase ratio, antagonist mode; series mostly up to 76.7 µM;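 also: receptor activated by calcitriol during compound treatment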
Summary of the method: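 Antagonist-mode beta-lactamase reporter assay: HEK293T VDR-UAS-bla cells were exposed to titrated compound alongside 1-alpha,25-dihydroxyvitamin D3 at 3 nM final for 16 h. Values were normalized to the 50 nM agonist control and DMSO basal, with IC50 and efficacy from Hill equation fits.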

[10] = target: Vitamin D3 receptor (Homo sapiens) (UniProt P11473); assay: qHTS assay for small molecule agonists of vitamin D receptor signaling (AID 588543); conditions: HEK293T VDR-UAS-bla, beta-lactamase ratio, 16 h; series mostly up to 76.8 µM
Summary of the method: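 VDR-UAS-bla HEK293T cells, 2000/well, 2% charcoal-stripped FBS; compound titration 16 h at 37 C; CCF4 beta-lactamase ratio read. Normalized to 50 nM 1-alpha,25-dihydroxyvitamin D3 (100%) and DMSO; Hill fit gives EC50, efficacy.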

[11] = target: Thyroid hormone receptor beta (Homo sapiens) (UniProt P10828); assay: qHTS assay for small molecule antagonists of thyroid hormone receptor beta signaling (AID 588547; active = well fitted inhibition curve with a large enough effect in the signal ratio, with a control signal flat, not every such curve was filed as active; the % refers to the signal ratio;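 also: cells stimulated with 0.4 nM T3 agonist during compound exposure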); conditions: TR-UAS-bla HEK293, beta-lactamase ratio, antagonist mode, 18 h
Summary of the method: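 Inhibition of T3-driven (0.4nM final) beta-lactamase reporter activity was measured over 0.59 nM to 92 uM compound after 18 h at 37 C. The cells were GripTite HEK293 TR-UAS-bla in charcoal/dextran-stripped serum, with CCF4 ratio read-out and IC50 from Hill fits.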

[12] = qHTS assay for small molecule activators of the nuclear factor-kappa B (NF-kB) signaling pathway (AID 651749; active = well fitted activation curve with a large enough effect in the signal ratio; the % refers to the signal ratio); conditions: NF-kB-bla ME-180 cells, beta-lactamase FRET ratio, 16 h; stronger effect = higher value
Summary of the method: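 Activation measured after 16 hr compound treatment at 37C, 5% CO2, of 2,000 ME-180 cells/well stably expressing an NF-kB response element–driven beta-lactamase reporter, via FRET-disruption fluorescence.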

[13] = qHTS assay to identify small molecules that stimulate interleukin-8 (IL-8) secretion (AID 651758; active = well fitted activation curve with a large enough effect in the signal ratio; the % refers to the signal ratio); conditions: HTRF ratio (665/615); series mostly up to 92.2 µM
Summary of the method: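 Secreted IL-8 measured homogeneously by TR-FRET (two labelled anti-IL-8 antibodies, 1-3 h at room temperature) after a 16 h, 37 C compound treatment of THP-1 cells at 2000 cells/well.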

[14] = qHTS assay for small molecule antagonists of the retinoid-related orphan receptor gamma (ROR-gamma) signaling pathway - cell viability counter screen (AID 720652; active = well fitted curve in the direction sought with a large enough effect in the repeat runs; an effect the other way counts as inactive or inconclusive;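 also: CHO reporter cells with doxycycline-induced ROR-gamma expression; compound exposure lasted 16 hr before ATP read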); conditions: RORgamma reporter cell line viability counter screen; series mostly up to 92.2 µM
Summary of the method: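 Steps: seed CHO cells bearing TET-inducible ROR and ROR response element-luciferase; rest 5 hr at 37 C; add compound, then doxycycline; incubate 16 hr; add CellTiter-Glo and read luminescence as ATP-based viability.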

[15] = Cell Viability - LYMP2-001 (AID 921; active = well fitted curve in the direction sought with a large enough effect; an effect the other way counts as inactive or inconclusive;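 also: cells exposed to compound for 24 h at 37 °C; nearly all actives have a fitted effect of over 70% in size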); conditions: LYMP2-001 lymphoblastoid cell viability; series mostly up to 92.2 µM
Summary of the method: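 Human lymphoblastoid LYMP2-001 cells, 2500 per well, in complete medium, treated 24 h at 37 C. Viability from cellular ATP by CellTiter-Glo luminescence; AC50 from Hill-equation fits of qHTS concentration-response.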

[16] = target: Glucocorticoid receptor (Homo sapiens) (UniProt P04150); assay: qHTS assay for small molecule agonists of glucocorticoid receptor signaling (AID 588532; active = well fitted curve in the direction sought with a large enough effect in the signal ratio, with a control signal flat; the % refers to the signal ratio); conditions: HeLa MMTV-bla, beta-lactamase ratio, agonist, 18 h; stronger effect = higher value; percent of dexamethasone control, DMSO zero
Summary of the method: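 Using MMTV-bla HeLa cells in medium with 1% stripped FBS and 25 mM HEPES, compounds were titrated and incubated overnight-length (18 h). Beta-lactamase cleavage of CCF4 was quantified by dual-emission fluorescence.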

[17] = target: Glucocorticoid receptor (Homo sapiens) (UniProt P04150); assay: qHTS assay for small molecule antagonists of glucocorticoid receptor signaling (AID 588533; active = well fitted inhibition curve with a large enough effect in the signal ratio, with a control signal flat, not every such curve was filed as active; the % refers to the signal ratio;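 also: cells stimulated with 2 nM dexamethasone as agonist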); conditions: HeLa MMTV-bla, GRE beta-lactamase ratio, antagonist mode, 18 h; series mostly up to 76.8 µM
Summary of the method: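 Antagonist-mode qHTS: compound titrations added to GRE-bla HeLa cells, then dexamethasone 2 nM final; 18 h, 37 C. CCF4 FRET fluorescence normalized to dexamethasone and DMSO; IC50 from Hill fit.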

[18] = target: Peroxisome proliferator-activated receptor gamma (Homo sapiens) (UniProt P37231); assay: qHTS assay for small molecule antagonists of peroxisome proliferator-activated receptor gamma signaling (AID 588537; active = well fitted inhibition curve with a large enough effect in the signal ratio, with a control signal flat, not every such curve was filed as active; the % refers to the signal ratio;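 also: reporter cells co-stimulated with 50 nM rosiglitazone agonist during compound treatment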); conditions: HEK293 PPARg-UAS-bla, beta-lactamase ratio, antagonist mode; series mostly up to 76.8 µM
Summary of the method: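 Antagonist-mode β-lactamase reporter screen run as a titration series. HEK293 PPARγ-UAS-bla cells are stimulated with rosiglitazone (50 nM final) for 16 h, then CCF4 is read at 460/530 nm. Data are scaled between DMSO and rosiglitazone and fitted to the Hill equation.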

[19] = qHTS assay for small molecule agonists of the antioxidant response element (ARE) signaling pathway (AID 651741; active = well fitted activation curve with a large enough effect in the signal ratio; the % refers to the signal ratio); conditions: HepG2 ARE-bla reporter, beta-lactamase FRET ratio, 16 h; series mostly up to 96 µM
Summary of the method: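 Beta-lactamase reporter under ARE control in HepG2 cells, 2,000 per well, was induced by 16 h compound treatment at 37 C. Read-out was fluorescence from LiveBLAzer B/G FRET substrate after 2 h at room temperature.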

[20] = Cell Viability - MRC5 (AID 434); conditions: MRC5 lung fibroblast viability, qHTS;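 also: potency is read from the fitted curve at half-maximal effect; cells exposed to compound for 40 hours at 37 °C; potency reflects cytotoxicity seen as loss of intracellular ATP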
Summary of the method: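 AC50 values come from Hill-equation fits of intracellular ATP loss, measured by CellTiter-Glo luminescence. Normal lung fibroblasts (MRC5) had 40 hr compound treatment at 37 C, normalized between DMSO and 100 uM tamoxifen.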

Chain of Vitamin D3 receptor (Homo sapiens) (P11473 whole entry, looked up): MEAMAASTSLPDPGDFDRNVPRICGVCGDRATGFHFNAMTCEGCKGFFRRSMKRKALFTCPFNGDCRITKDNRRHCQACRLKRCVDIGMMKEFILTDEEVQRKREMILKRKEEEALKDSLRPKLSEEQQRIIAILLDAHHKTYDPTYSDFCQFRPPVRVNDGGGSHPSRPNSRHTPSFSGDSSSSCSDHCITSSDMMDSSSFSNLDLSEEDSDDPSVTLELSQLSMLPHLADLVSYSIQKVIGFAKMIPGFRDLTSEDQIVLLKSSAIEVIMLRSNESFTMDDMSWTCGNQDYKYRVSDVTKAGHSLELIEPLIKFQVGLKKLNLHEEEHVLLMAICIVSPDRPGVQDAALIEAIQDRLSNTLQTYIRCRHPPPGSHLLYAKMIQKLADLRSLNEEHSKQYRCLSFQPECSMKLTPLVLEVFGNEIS
Chain of Peroxisome proliferator-activated receptor delta (Homo sapiens) (Q03181 whole entry, looked up): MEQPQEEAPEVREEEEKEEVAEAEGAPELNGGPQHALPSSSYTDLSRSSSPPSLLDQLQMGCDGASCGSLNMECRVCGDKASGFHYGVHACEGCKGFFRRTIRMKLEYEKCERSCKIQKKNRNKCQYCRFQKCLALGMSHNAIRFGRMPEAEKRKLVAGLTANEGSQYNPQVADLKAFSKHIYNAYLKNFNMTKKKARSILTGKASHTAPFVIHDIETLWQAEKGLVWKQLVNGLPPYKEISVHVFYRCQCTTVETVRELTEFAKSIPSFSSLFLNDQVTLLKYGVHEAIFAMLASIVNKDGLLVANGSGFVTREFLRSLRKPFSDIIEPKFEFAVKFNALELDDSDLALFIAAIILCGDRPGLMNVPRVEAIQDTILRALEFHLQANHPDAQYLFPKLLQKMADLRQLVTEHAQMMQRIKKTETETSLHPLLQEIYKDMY
Chain of Peroxisome proliferator-activated receptor gamma (Homo sapiens) (P37231 whole entry, looked up): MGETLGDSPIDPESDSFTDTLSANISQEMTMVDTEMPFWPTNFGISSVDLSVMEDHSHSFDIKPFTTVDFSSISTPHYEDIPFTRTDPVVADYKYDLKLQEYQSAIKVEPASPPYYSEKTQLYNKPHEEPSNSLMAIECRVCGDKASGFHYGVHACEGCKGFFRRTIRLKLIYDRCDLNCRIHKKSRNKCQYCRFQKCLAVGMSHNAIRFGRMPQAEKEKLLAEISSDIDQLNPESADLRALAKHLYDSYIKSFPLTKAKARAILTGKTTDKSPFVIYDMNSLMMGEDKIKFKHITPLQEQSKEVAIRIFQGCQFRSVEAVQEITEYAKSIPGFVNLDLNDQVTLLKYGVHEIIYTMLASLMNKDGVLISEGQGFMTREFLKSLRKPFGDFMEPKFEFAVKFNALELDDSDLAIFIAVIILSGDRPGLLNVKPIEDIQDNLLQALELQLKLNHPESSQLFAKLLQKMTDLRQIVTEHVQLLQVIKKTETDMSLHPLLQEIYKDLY
Chain of Thyroid hormone receptor beta (Homo sapiens) (P10828 whole entry, looked up): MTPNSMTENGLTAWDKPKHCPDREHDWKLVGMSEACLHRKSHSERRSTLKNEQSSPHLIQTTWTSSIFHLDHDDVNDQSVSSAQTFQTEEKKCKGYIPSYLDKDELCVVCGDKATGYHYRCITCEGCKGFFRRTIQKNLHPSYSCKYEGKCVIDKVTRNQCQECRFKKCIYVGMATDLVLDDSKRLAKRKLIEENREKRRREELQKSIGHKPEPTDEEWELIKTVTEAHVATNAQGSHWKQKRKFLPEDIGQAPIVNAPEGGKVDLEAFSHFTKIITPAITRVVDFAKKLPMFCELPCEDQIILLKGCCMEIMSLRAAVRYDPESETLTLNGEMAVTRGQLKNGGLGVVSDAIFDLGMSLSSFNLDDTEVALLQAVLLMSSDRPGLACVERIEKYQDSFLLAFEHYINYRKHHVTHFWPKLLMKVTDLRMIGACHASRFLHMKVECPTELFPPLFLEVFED
Chain of Glucocorticoid receptor (Homo sapiens) (P04150 whole entry, looked up): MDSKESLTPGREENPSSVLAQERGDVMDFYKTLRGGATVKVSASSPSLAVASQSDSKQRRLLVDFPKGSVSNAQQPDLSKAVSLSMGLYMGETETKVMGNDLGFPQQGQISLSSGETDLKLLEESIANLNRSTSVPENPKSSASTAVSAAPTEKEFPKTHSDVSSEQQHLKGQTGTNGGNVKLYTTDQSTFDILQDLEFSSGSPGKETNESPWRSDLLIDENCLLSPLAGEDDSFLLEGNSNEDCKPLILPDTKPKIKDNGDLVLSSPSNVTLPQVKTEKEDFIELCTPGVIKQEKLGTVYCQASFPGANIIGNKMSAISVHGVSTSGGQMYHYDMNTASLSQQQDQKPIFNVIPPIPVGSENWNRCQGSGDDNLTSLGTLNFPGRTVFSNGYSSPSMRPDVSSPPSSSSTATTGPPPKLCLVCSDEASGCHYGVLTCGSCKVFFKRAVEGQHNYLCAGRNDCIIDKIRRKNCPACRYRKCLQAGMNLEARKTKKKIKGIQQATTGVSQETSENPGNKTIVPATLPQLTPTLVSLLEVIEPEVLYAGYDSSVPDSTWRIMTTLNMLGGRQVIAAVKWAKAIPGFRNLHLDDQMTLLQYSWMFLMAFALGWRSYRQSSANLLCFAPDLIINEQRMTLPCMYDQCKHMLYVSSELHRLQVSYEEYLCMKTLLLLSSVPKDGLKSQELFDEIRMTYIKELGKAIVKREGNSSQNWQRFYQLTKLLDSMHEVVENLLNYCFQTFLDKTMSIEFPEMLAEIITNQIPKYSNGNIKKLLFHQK
Chain of Estrogen receptor (Homo sapiens) (P03372 whole entry, looked up): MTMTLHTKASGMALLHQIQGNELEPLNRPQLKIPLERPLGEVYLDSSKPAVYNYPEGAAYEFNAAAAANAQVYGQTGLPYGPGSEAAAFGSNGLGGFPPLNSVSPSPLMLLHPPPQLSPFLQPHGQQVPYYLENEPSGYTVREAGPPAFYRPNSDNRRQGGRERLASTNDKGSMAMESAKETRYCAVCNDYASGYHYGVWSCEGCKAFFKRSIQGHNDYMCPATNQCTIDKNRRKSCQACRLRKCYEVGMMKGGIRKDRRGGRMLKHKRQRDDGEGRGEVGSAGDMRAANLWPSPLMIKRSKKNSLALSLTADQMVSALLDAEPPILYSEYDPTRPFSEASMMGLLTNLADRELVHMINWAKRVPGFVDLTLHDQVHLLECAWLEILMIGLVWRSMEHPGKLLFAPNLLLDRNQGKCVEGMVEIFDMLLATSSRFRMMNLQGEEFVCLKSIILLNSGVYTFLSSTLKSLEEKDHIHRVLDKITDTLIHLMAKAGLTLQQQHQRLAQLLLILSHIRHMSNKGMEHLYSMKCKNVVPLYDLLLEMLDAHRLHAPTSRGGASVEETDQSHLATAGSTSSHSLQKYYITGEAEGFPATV

## Oc1c(Cl)cccc1Cl
[1]
  Potency: > 92 µM (inactive)
[2]
  Potency: inactive
[3]
  Potency: inactive
[4]
  Potency: inactive
[5]
  Potency: inactive
[6]
  max response: 38.7%
[7]
  outcome: inactive
[8]
  outcome: inactive
[9]
  outcome: inactive
[10]
  outcome: inactive
[11]
  activity change % (negative = inhibition): -18.9% (inactive)
[12]
  activation: -0.406% (inactive)
[13]
  Potency: inactive
[14]
  Potency: inactive

## C=CCBr
[1]
  Potency: > 92 µM (inactive)
[2]
  Potency: inactive
[3]
  Potency: inactive
[15]
  Potency: inactive
[5]
  Potency: inactive
[16]
  activation: 0.974% (inactive)
[9]
  outcome: inactive
[10]
  outcome: inactive
[11]
  activity change % (negative = inhibition): -19.2% (inactive)
[14]
  Potency: inactive

## Clc1cccc(Cl)c1
[1]
  Potency: > 92 µM (inactive)
[2]
  Potency: inactive
[3]
  Potency: inactive
[15]
  Potency: inactive
[4]
  Potency: inactive
[16]
  activation: -3.34% (inactive)
[17]
  outcome: inactive
[6]
  max response: 20.6%
[7]
  outcome: inactive
[8]
  outcome: inactive
[9]
  outcome: inactive
[10]
  outcome: inactive
[12]
  activation: -1.17% (inactive)
[13]
  Potency: inactive

## COc1c(C(C)(C)C)cc([N+](=O)[O-])c(C)c1[N+](=O)[O-]
[1]
  Potency: > 92 µM (inactive)
[2]
  Potency: inactive
[3]
  Potency: inactive
[15]
  Potency: inactive
[4]
  Potency: inactive
[5]
  Potency: 7.08 µM (active)
[16]
  activation: -4.08% (inactive)
[17]
  outcome: inactive
[8]
  outcome: inactive
[18]
  Potency: inactive
[9]
  outcome: inactive
[10]
  outcome: inactive
[11]
  activity change % (negative = inhibition): 24.1% (inactive)
[19]
  Potency: inactive
[12]
  activation: -0.667% (inactive)
[13]
  Potency: inactive
[14]
  Potency: inactive

## ClCC(Br)CBr (centres undefined)
[1]
  Potency: > 92 µM (inactive)
[2]
  Potency: inactive
[3]
  Potency: inactive
[4]
  Potency: inactive
[5]
  Potency: inactive
[16]
  activation: -3.35% (inactive)
[17]
  outcome: inactive
[8]
  outcome: inactive
[9]
  outcome: inactive
[10]
  outcome: inactive
[12]
  activation: -0.578% (inactive)
[14]
  Potency: inactive

## S=c1[nH]c2ccccc2[nH]1
[1]
  Potency: > 92 µM (inactive)
[2]
  Potency: inactive
[3]
  Potency: inactive
[15]
  Potency: inactive
[16]
  activation: -3.9% (inactive)
[17]
  outcome: inactive
[8]
  outcome: inactive
[18]
  Potency: inactive
[11]
  activity change % (negative = inhibition): -0.89% (inactive)
[13]
  Potency: inactive

## Clc1ccccc1
[1]
  Potency: > 92 µM (inactive)
[2]
  Potency: inactive
[3]
  Potency: inactive
[15]
  Potency: inactive
[4]
  Potency: inactive
[5]
  Potency: inactive
[16]
  activation: -4.89% (inactive)
[17]
  outcome: inactive
[6]
  max response: -34.6%
[7]
  outcome: inactive
[8]
  outcome: inactive
[18]
  Potency: inactive
[9]
  outcome: inactive
[10]
  outcome: inactive

## CC12CC1(C)C(=O)N(c1cc(Cl)cc(Cl)c1)C2=O (centres undefined)
[1]
  Potency: > 92 µM (inactive)
[20]
  Potency: > 92 µM (inactive)
[3]
  Potency: inactive
[15]
  Potency: inactive
[4]
  Potency: inactive
[16]
  activation: -1.15% (inactive) and -3.35% (inactive)
[17]
  outcome: inactive
[6]
  max response: -1.5% and 19.3%
[7]
  outcome: inactive
[8]
  outcome: inactive
[18]
  Potency: inactive
[9]
  outcome: inactive
[11]
  activity change % (negative = inhibition): 4.26% (inactive) and 9.02% (inactive)
